In ChEMBL document CHEMBL4513149, “CO-ADD screening of MMV (CH) - MMV compounds” (2021):
Potency and affinity values are given separately.

These compounds were tested on Klebsiella pneumoniae. Conditions: Concentration 20 uM; ASSAY_TEST Inhibition of Bacterial Growth; detection method Absorption (OD600); MEDIA CAMHB; plate type 384well; NBS; CORNING #3640; time 18 hr.

SMILES | Inhibition [%]
CC(C)(C)OC(=O)N1CCC(Cn2nc(-c3cnc4ccccc4c3)c3c(N)ncnc32)CC1 | 15.77
CCCS(=O)(=O)N1CCC(CO)(Cc2ccccc2C(F)(F)F)CC1 | 9.23
Nc1nc(N)c2c3c(sc2n1)CN(Cc1ccccc1)CC3 | 10.27
COc1ccc(Nc2ccccc2NC(=O)c2ccc(O)nc2)cc1 | -2.41
CCOc1ccc(-c2nc(NC(=O)CS(=O)(=O)c3ccccc3)sc2C)cc1 | 8.83
COc1ccc2nc(C)cc(OCC(=O)Nc3ccccc3OC)c2c1 | 17.25
Cc1cccc(Cn2ccc(NC(=O)c3ccc4c(c3)OCO4)n2)c1 | 15.15
Nc1ncc(-c2cn[nH]c2)cc1-c1nc2cc(Cl)cnc2[nH]1 | 5.89
c1ccc(Oc2ccc(-c3cc(CN4CCOCC4)[nH]n3)cc2)cc1 | 7.99
OC[C@H]1O[C@@H](n2c3ccc(Cl)cc3c3c(-c4cc5ccccc5o4)ncnc32)C(O)[C@H]1O (some centres not stated) | 8.56
COc1cccn2c(C(=O)N3CCCCC3)c(C(F)(F)F)nc12 | 7.08
Nc1cccnc1Nc1ccc(Cl)cc1 | 2.25
CC(C)(C)c1cc(C(=O)Nc2cccnc2)cc(C(=O)Nc2cccnc2)c1 | 16.7
CNC(=O)CNc1nc(-c2ccccn2)nc2scc(-c3ccccc3)c12 | 15.46
O=C1Nc2ccc(Br)cc2C12NCCc1c2[nH]c2ccccc12 (configuration not stated) | 4.49
COc1ccc(C2=NN(C3CCCCCC3)C(=O)C2(C)C)cc1OCCCCOc1ccc(-c2nn[nH]n2)cc1 | 0.76
O=S(=O)(c1ccc(Cl)cc1)N1CCN(C(=S)NCc2ccco2)CC1 | 5.39
CS(=O)(=O)c1ccc(C(=O)N(CC2CCCO2)c2nc3ccccc3s2)cc1[N+](=O)[O-] (configuration not stated) | 7.4

SMILES | Inhibition [%]
Cc1cc(NC(=O)c2ccc(S(=O)(=O)N(Cc3ccccc3)C(C)C)cc2)no1 | 8.9
COc1ccc(Oc2ccc([C@@H](C)N(C)c3ncc4c(N)nc(N)nc4n3)cc2)cc1 | 18.87
COc1ccc(C2=NCCN2)cc1-c1cn(-c2cccc(C3=NCCN3)c2)nn1.O=C(O)C(F)(F)F.O=C(O)C(F)(F)F | 17.32
FC(F)(F)c1cccc(-c2nc3c(NCc4ccncc4)nccc3[nH]2)c1 | 6.33
COc1ccc(OC(C)C(=O)Nc2ccc(Cl)cc2C)cc1 (configuration not stated) | 4.92
Nc1ncc(-c2ccc(C(F)(F)F)nc2)cc1-c1ccc(C(F)(F)F)nc1 | -7.95
CCCCOC(=O)Nc1cc2nc(C3CCCCC3)[nH]c2cc1N1CCCC1 | 3.91
N#Cc1ccc(-c2cnc(N)c(-c3ccc(C(N)=O)cc3)n2)cc1 | 16.03
Cl.NCCCC(N)(C(=O)O)C(F)F.O (configuration not stated) [EFLORNITHINE HYDROCHLORIDE] | 11.19
CCCCc1ccc(NC(=O)Nc2ccc(O[C@H]3CCCC[C@@H]3N(C)c3ccccc3)c(F)c2)cc1 | 12.88
CC(C(=O)N1CCCC1)N1CCN(S(=O)(=O)c2ccc(C(C)(C)C)cc2)CC1 (configuration not stated) | 0.26
COc1ccc(CCN2CCC(NCc3cccc(N(C)C)c3)CC2)cc1 | 7.89
CC(C)(C)c1cc(C(=O)N2CCN(c3nccnc3C#N)CC2)n(Cc2ccccc2)n1 | 14.9
COc1cc2ncnc(NC3CCN(Cc4ccccc4)CC3)c2cc1OC | 10.11
CC1(COc2ccc(N3CCC(Oc4ccc(OC(F)(F)F)cc4)CC3)cc2)Cn2cc([N+](=O)[O-])nc2O1 (configuration not stated) | 19.71
Cc1ccccc1CN1CCC(O)(c2ccc(Cl)c(C(F)(F)F)c2)CC1 | 11.69
CCOc1ccccc1NC(C)C(=O)Nc1cc(C(F)(F)F)ccc1N1CCOCC1 (configuration not stated) | 14.66
CC(C)(C)C(=O)N(CCCCCCN1C[C@H](O)[C@@H](O)[C@H](O)[C@H]1CO)C1CCCCCC1 | 7.47

What follows are compounds tested on Candida albicans. Conditions: 20 µM.

SMILES | Inhibition [%]
CC(C)(C)OC(=O)N1CCC(Cn2nc(-c3cnc4ccccc4c3)c3c(N)ncnc32)CC1 | 2.29
CCCS(=O)(=O)N1CCC(CO)(Cc2ccccc2C(F)(F)F)CC1 | 3.76
Nc1nc(N)c2c3c(sc2n1)CN(Cc1ccccc1)CC3 | 2.79
COc1ccc(Nc2ccccc2NC(=O)c2ccc(O)nc2)cc1 | 1.42
CCOc1ccc(-c2nc(NC(=O)CS(=O)(=O)c3ccccc3)sc2C)cc1 | 3.16
COc1ccc2nc(C)cc(OCC(=O)Nc3ccccc3OC)c2c1 | 0.63
Cc1cccc(Cn2ccc(NC(=O)c3ccc4c(c3)OCO4)n2)c1 | 6.79
Nc1ncc(-c2cn[nH]c2)cc1-c1nc2cc(Cl)cnc2[nH]1 | 4.36
c1ccc(Oc2ccc(-c3cc(CN4CCOCC4)[nH]n3)cc2)cc1 | 4.1
OC[C@H]1O[C@@H](n2c3ccc(Cl)cc3c3c(-c4cc5ccccc5o4)ncnc32)C(O)[C@H]1O (some centres not stated) | 8.5
COc1cccn2c(C(=O)N3CCCCC3)c(C(F)(F)F)nc12 | 1.9
Nc1cccnc1Nc1ccc(Cl)cc1 | 1.73
CC(C)(C)c1cc(C(=O)Nc2cccnc2)cc(C(=O)Nc2cccnc2)c1 | 3.35
CNC(=O)CNc1nc(-c2ccccn2)nc2scc(-c3ccccc3)c12 | 0.88
O=C1Nc2ccc(Br)cc2C12NCCc1c2[nH]c2ccccc12 (configuration not stated) | 2.19
COc1ccc(C2=NN(C3CCCCCC3)C(=O)C2(C)C)cc1OCCCCOc1ccc(-c2nn[nH]n2)cc1 | 5.32
O=S(=O)(c1ccc(Cl)cc1)N1CCN(C(=S)NCc2ccco2)CC1 | 4.22
CS(=O)(=O)c1ccc(C(=O)N(CC2CCCO2)c2nc3ccccc3s2)cc1[N+](=O)[O-] (configuration not stated) | 3.23

SMILES | Inhibition [%]
Cc1cc(NC(=O)c2ccc(S(=O)(=O)N(Cc3ccccc3)C(C)C)cc2)no1 | 1.89
COc1ccc(Oc2ccc([C@@H](C)N(C)c3ncc4c(N)nc(N)nc4n3)cc2)cc1 | 5.99
COc1ccc(C2=NCCN2)cc1-c1cn(-c2cccc(C3=NCCN3)c2)nn1.O=C(O)C(F)(F)F.O=C(O)C(F)(F)F | 2.35
FC(F)(F)c1cccc(-c2nc3c(NCc4ccncc4)nccc3[nH]2)c1 | 3.63
COc1ccc(OC(C)C(=O)Nc2ccc(Cl)cc2C)cc1 (configuration not stated) | 7.33
Nc1ncc(-c2ccc(C(F)(F)F)nc2)cc1-c1ccc(C(F)(F)F)nc1 | 5.26
CCCCOC(=O)Nc1cc2nc(C3CCCCC3)[nH]c2cc1N1CCCC1 | 3.13
N#Cc1ccc(-c2cnc(N)c(-c3ccc(C(N)=O)cc3)n2)cc1 | 4.25
Cl.NCCCC(N)(C(=O)O)C(F)F.O (configuration not stated) [EFLORNITHINE HYDROCHLORIDE] | 2.7
CCCCc1ccc(NC(=O)Nc2ccc(O[C@H]3CCCC[C@@H]3N(C)c3ccccc3)c(F)c2)cc1 | 1.16
CC(C(=O)N1CCCC1)N1CCN(S(=O)(=O)c2ccc(C(C)(C)C)cc2)CC1 (configuration not stated) | 2.42
COc1ccc(CCN2CCC(NCc3cccc(N(C)C)c3)CC2)cc1 | 3.48
CC(C)(C)c1cc(C(=O)N2CCN(c3nccnc3C#N)CC2)n(Cc2ccccc2)n1 | 6.36
COc1cc2ncnc(NC3CCN(Cc4ccccc4)CC3)c2cc1OC | 2.88
CC1(COc2ccc(N3CCC(Oc4ccc(OC(F)(F)F)cc4)CC3)cc2)Cn2cc([N+](=O)[O-])nc2O1 (configuration not stated) | 20.4
Cc1ccccc1CN1CCC(O)(c2ccc(Cl)c(C(F)(F)F)c2)CC1 | 3.22
CCOc1ccccc1NC(C)C(=O)Nc1cc(C(F)(F)F)ccc1N1CCOCC1 (configuration not stated) | 4.33
CC(C)(C)C(=O)N(CCCCCCN1C[C@H](O)[C@@H](O)[C@H](O)[C@H]1CO)C1CCCCCC1 | 0.83
